Consider 40 compounds from PubChem BioAssay (NCI).

The structures appear in SMILES notation. Compounds without any hit were thinned out: in the full panel of roughly 83,000, 20% have a hit.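 Method: cells in 96-well plates; compound added at one concentration; 48 h incubation; percent growth measured; values under 10 scored active.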 Values without a mark were called inactive. Calls of active or inactive are those of the source.

This test concerns HL-60(TB) leukemia. Description: NCI-60 one-dose screen, 48 h (100 = growth as untreated, 0 = no growth, -100 = all killed). As to conditions: 10 µM unless noted.
Turning to `CCN(CC)CC(C)(C)C(=O)/C=C/c1ccccc1`, the growth was 26.2%.

Take `BrC(Br)(Br)c1cnc2ccccc2n1`: the growth was -38.1% (active).

Consider `O=C1CSC(c2ccccc2O)N1c1nnc(Cn2ccnc2)o1` (stereo not given), for which the growth is 24.9%.

In the case of `COc1ccc(C(=O)COc2cccc(/C=C3\COc4ccc5ccccc5c4C3=O)c2)cc1`, the growth was 72.1%.

Regarding `COc1c(C)c(C)c(OC)c2c1[nH]c(=O)c1c3cccnc3cn21`, the growth was 112%.

Turning to `COc1cc(/C=C/C(=O)C(C(=O)/C=C/c2ccc(OC(=O)CCNc3nnc(C)s3)c(OC)c2)C(=O)CCNc2nnc(C)s2)ccc1OC(=O)CCNc1nnc(C)s1`, the growth was -40.1% (active).

As to `Cc1cc2ccccc2c(O)c1C#N`, the growth is 89.6%.

Take `COc1ccc(OC)c(-c2cc(-c3ccc(Cl)cc3)c3c(N)c(C(=O)c4ccc(Cl)cc4)sc3n2)c1`: the growth is 110%.

As to `C[C@]12CCc3nc(Nc4cccc(O)c4)sc3C1=CC[C@@H]1[C@@H]2CC[C@]2(C)/C(=N\NC(N)=S)CC[C@@H]12`, the growth is 10.9%.

In the case of `CS(=O)(=O)c1ccc(/C(=N/NC(N)=S)c2ccc(F)cc2)cc1`, the growth is 99.1%.

With `CCCCc1n(Cc2ccc3ccccc3n2)cc[n+]1Cc1ccc2ccccc2n1`, the growth is -44.7% (active).

As to `CCC12CCC3c4ccc(O)cc4CCC3C1CC(O)C2O` (stereo not given), the growth is 63.1%.

Consider `C(/C=C/c1ccccc1)=Nc1ccc(CCc2ccc(N=C/C=C/c3ccccc3)cc2)cc1`, for which the growth is 42.9%.

On to `COc1ccc2oc(=O)cc(C(c3ccc[nH]3)c3ccc[nH]3)c2c1`, for which the growth was -20.2% (active).

As for `COc1cc2c(c3c1c(=O)c1cccc(F)c1n3C)C=CC(C)(C)O2`, the growth was 100%.

As for `O=C(C[n+]1ccn(CC(OCc2ccc(Cl)cc2Cl)c2ccc(Cl)cc2Cl)c1)c1ccc(F)cc1` (stereo not given), the growth was -51.8% (active).

Regarding `CN1CCN(c2ccc(NC3=C(Cl)C(=O)c4ncccc4C3=O)cc2C#N)CC1`, the growth is -26.3% (active).

`CC(=O)c1ccc2c(c1)C1C=CCC1[C@H](c1cc3c(cc1Br)OCO3)N2` (stereo not given in full): the growth is -45.3% (active).

`CCOC(=O)c1ccc(NC(=S)P(=O)(c2ccccc2)c2ccccc2)cc1`: the growth is 80.4%.

Regarding `COc1cc(-c2cc(-c3ccc(Nc4ncnc5cc(Cl)ccc45)cc3)nc(N3CCN(C)CC3)n2)cc(OC)c1OC`, the growth was 76.4%.

Take `O=c1oc2ccc(-c3ccc(F)cc3F)cc2c(=O)n1-c1cccc(C(F)(F)F)c1`: the growth is -33.3% (active).

As for `CCN(CC)Cc1cc(Nc2ccnc3ccc(OC)cc23)ccc1O`, the growth is 32.5%.

Turning to `O=C(Nc1cccc(-n2ccc3c(NC(=O)c4ccccc4)nccc32)c1)Nc1ccc(Cl)c(C(F)(F)F)c1`, the growth was -22.8% (active).

For `C/C(=C\c1csc(C)n1)[C@@H]1C[C@@H]2O[C@]2(C)CCC[C@H](C)[C@H](O)[C@@H](C)C(=O)C(C)(C)[C@@H](O)CC(=O)N1`, the growth is 0.771% (active).

Turning to `CC(C)CCSc1nc(N)nc2nc[nH]c12`, the growth is 76.7%.

With `COc1ccc(C(O)(c2ccccc2)C(C(=O)O)c2ccccc2)cc1` (stereo not given), the growth was 110%.

`O=Cc1c[nH]c2ccc(-c3csc4ccccc34)cc12`: the growth is 3.68% (active).

Regarding `CNc1ccc(Br)c2c1C(=O)c1ccccc1C2=O`, the growth was 97.1%.

Regarding `CCN(CC)CCCC(C)Nc1ccc2ccc(Cl)cc2n1` (stereo not given), the growth is 101%.

Consider `COc1ccc2c(c1)C(C)Cc1c(Cl)nc(C)nc1N2C` (stereo not given), for which the growth is 11.3%.

As for `Cc1cc(-c2ccccc2)cc(SC#N)[n+]1[O-]`, the growth is 7.14% (active).

For `COC(=O)c1ccc(NC(=O)Nc2ccc(C(=O)OC)cc2)cc1`, the growth is 92.8%.

`COc1ccc2sc3c(NCCO)nc4ccccc4c3c(=O)c2c1`: the growth was 104%.

As for `Cc1cc(N(CCCNc2ccnc3cc(Cl)ccc23)Cc2ccc3c(c2)OCO3)nc(N2CCCCC2)n1`, the growth was -68.4% (active).

As to `Fc1ccc2[nH]cc(-c3nc(-c4c[nH]c5c(Cl)nccc45)cs3)c2c1`, the growth was 35.4%.

Take `NS(=O)(=O)c1ccc(-n2ncc3c(=O)[nH]c(CN4CCN(c5cc6c(cc5F)c(=O)c(C(=O)O)cn6C5CC5)CC4)nc32)cc1`: the growth was 98%.

Regarding `CC(C)(C)n1cc(-c2ccnc(NCCNS(=O)(=O)c3cccc4ccccc34)c2)c(-c2cccc(O)c2)n1`, the growth was 71%.

On to `COc1cc2nc3cc([N+](=O)[O-])ccc3c(NCCCNCC(C)(C)O)c2cc1OC`, for which the growth was -0.733% (active).

As for `O=C(c1ccc(N2CCOCC2)cc1[N+](=O)[O-])N1CCOCC1`, the growth was 133%.

Consider `Cc1cc(/C=C/c2ccc3cc(N(C)C)ccc3[n+]2C)c(C)n1-c1ccccc1`, for which the growth was -26.1% (active).
